Measurements taken from the supplement of paper PMC10849652.
Targets with a hit are over-represented here; the source holds about 7,900 in all. About 0.6% of all pairs of compound and target were hits. Unmarked numbers belong to inactive results.

Compound: CCCc1cc(C)[nH]c(=O)c1CNC(=O)c1cc(-c2ccnc(N3CCN(C)CC3)c2)cc2c1cnn2C(C)C
Test: log2 fold change, soluble protein after heating vs DMSO (PISA); higher = thermal stabilisation; K562 cells, 10 uM, 30 min; active = over 0.2 and 3.5 SD of the protein, either way, in both replicates (recomputed)
In short: (§1)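 K562 cells at 2×10^6 cells/mL were exposed to 10 μM compound for 30 min, then aliquots were heated for 3 min across 48°C-58°C, pooled, and extracted in PBS containing 0.5% NP-40 at 4°C. The supernatant after 21,000xg for 90 min was taken as soluble protein and measured by TMTpro 16plex LC-MS/MS with channel sums equalised. Thermal stability is reported relative to control samples, with values from duplicates. Fold changes are given on a log2 scale.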

Chain of UniProt Q06609 (Q06609 whole entry, looked up): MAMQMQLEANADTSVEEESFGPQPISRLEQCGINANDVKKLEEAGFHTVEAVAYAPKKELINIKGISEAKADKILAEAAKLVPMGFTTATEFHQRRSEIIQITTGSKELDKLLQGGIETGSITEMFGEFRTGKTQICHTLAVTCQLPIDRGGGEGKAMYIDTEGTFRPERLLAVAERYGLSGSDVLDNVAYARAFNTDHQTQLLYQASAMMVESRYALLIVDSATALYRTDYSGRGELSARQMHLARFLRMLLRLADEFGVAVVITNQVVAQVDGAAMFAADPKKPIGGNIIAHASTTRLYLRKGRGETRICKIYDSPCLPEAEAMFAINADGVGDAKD
Chain of UniProt P06400 (P06400 whole entry, looked up): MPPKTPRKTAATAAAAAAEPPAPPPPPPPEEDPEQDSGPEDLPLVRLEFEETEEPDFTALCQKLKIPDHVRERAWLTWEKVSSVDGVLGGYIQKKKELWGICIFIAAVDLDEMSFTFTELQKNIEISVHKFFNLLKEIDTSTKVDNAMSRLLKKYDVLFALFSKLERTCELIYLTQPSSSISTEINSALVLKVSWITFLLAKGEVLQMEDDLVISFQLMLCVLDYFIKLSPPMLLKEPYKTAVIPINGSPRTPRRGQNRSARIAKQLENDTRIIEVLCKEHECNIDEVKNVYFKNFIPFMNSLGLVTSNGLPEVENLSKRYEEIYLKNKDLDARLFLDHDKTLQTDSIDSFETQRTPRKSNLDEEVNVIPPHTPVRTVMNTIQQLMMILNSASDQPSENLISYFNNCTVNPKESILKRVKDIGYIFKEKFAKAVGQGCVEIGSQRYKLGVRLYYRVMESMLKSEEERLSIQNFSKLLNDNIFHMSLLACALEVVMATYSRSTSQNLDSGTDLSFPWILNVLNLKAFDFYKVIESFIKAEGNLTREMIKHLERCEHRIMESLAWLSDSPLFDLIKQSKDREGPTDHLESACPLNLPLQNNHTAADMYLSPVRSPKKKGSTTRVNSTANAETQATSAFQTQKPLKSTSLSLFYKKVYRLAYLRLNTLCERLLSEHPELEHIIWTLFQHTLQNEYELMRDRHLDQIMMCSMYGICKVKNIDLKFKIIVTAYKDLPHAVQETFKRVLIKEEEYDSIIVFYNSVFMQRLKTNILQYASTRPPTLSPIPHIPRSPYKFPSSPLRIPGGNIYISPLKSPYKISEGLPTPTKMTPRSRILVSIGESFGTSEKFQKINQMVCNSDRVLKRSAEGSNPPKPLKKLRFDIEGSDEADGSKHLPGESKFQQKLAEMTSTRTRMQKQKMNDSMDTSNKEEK
Chain of UniProt Q96T23 (Q96T23 whole entry, looked up): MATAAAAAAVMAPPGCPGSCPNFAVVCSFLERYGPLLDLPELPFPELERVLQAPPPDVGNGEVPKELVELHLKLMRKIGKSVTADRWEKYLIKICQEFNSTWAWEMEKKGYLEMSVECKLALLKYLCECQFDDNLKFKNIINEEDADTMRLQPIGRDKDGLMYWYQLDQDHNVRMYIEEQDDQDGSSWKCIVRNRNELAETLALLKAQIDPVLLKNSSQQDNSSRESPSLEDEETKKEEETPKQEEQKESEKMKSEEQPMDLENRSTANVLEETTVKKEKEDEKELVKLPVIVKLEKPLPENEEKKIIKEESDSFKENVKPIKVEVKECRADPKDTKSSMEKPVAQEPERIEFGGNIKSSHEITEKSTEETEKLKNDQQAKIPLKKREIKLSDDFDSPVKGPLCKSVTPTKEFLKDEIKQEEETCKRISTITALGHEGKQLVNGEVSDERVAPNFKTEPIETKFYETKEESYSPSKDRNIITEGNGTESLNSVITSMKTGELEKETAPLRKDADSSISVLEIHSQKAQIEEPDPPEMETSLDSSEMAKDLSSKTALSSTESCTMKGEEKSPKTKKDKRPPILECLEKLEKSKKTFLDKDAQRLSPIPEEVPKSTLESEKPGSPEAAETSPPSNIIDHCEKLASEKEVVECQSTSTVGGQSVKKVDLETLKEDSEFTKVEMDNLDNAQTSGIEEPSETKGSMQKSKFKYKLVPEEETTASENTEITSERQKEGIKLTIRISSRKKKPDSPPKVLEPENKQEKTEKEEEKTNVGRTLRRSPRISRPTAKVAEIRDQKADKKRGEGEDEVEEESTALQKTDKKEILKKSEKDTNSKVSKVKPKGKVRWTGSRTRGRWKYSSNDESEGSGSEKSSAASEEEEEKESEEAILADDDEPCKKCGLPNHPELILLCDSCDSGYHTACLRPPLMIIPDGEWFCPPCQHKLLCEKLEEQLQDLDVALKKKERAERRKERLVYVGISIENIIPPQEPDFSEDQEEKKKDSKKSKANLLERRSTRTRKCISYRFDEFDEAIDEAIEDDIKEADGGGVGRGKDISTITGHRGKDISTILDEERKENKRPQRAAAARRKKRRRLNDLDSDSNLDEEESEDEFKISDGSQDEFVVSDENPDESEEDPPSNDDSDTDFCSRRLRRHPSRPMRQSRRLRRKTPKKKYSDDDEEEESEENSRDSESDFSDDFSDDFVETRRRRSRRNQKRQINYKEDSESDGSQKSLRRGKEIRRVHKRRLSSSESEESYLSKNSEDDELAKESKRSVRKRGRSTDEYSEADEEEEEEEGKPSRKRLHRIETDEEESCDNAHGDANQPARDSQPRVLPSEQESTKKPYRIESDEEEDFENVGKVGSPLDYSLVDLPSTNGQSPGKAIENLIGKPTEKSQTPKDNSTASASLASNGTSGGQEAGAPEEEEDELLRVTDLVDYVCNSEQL
Chain of UniProt Q9NR46 (Q9NR46 whole entry, looked up): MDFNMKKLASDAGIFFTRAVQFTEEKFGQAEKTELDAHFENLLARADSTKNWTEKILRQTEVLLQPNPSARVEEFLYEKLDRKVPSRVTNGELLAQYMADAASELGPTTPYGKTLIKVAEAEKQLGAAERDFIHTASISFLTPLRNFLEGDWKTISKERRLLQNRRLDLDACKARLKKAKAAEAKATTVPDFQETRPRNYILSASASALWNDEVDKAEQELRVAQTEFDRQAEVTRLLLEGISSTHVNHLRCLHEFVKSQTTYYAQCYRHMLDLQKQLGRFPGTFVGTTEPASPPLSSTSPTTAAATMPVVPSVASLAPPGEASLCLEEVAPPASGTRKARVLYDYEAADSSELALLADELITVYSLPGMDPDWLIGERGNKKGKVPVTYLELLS
Chain of UniProt O00560 (O00560 whole entry, looked up): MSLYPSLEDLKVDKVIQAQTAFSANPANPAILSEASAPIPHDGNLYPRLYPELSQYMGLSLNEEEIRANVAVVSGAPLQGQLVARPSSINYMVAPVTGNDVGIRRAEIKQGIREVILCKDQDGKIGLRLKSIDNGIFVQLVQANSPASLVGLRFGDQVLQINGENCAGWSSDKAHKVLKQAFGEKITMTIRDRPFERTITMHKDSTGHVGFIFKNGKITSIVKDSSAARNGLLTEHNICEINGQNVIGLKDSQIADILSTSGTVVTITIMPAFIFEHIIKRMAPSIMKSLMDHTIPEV
Chain of UniProt Q8NBX0 (Q8NBX0 whole entry, looked up): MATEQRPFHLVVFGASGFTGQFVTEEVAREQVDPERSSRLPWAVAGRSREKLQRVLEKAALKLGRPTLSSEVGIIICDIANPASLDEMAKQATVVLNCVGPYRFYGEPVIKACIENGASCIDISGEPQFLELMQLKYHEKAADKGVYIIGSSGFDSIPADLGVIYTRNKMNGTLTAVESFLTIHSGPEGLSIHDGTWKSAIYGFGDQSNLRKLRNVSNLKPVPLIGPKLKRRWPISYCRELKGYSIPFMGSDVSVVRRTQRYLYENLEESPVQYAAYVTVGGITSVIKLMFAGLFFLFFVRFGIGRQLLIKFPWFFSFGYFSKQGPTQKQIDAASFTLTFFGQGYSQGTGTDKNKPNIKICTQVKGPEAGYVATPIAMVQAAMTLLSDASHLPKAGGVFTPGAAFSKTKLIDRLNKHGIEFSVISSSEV
Chain of UniProt P61586 (P61586 whole entry, looked up): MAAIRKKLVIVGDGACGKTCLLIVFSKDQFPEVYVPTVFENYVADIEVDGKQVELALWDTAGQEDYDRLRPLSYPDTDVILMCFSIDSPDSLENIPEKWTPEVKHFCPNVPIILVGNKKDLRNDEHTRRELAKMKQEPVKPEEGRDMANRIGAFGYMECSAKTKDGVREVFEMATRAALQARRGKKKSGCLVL
Chain of UniProt Q9HB90 (Q9HB90 whole entry, looked up): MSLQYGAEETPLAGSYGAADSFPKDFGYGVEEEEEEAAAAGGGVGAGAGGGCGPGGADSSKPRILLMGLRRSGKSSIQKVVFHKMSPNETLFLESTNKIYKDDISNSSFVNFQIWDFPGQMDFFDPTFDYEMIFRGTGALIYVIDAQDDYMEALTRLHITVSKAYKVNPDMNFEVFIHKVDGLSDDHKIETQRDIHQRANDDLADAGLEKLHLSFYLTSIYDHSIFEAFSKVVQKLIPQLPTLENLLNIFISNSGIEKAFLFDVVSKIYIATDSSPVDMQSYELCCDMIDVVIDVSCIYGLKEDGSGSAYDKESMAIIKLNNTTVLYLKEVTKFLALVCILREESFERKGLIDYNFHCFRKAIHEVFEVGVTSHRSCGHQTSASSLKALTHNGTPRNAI
Chain of UniProt Q96ER3 (Q96ER3 whole entry, looked up): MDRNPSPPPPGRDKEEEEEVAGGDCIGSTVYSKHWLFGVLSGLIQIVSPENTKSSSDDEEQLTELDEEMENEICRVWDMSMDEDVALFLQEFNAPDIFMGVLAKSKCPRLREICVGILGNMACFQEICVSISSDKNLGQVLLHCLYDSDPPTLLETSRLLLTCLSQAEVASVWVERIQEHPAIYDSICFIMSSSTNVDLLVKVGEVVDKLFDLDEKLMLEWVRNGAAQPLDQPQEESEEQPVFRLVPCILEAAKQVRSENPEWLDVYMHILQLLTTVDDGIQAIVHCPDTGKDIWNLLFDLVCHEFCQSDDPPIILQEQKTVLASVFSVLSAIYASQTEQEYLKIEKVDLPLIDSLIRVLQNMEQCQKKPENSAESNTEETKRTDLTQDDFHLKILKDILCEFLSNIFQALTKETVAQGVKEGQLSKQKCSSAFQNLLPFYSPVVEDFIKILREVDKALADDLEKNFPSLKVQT

Target	log2 fold change
ROCK2 (UniProt O75116)	-0.06
SCCPDH (UniProt Q8NBX0)	0.016
RB1 (UniProt P06400)	-0.026
RAB3IL1 (UniProt Q8TBN0)	-0.025
SDCBP (UniProt O00560)	-0.176
RTN4IP1 (UniProt Q8WWV3)	-0.218
SGPL1 (UniProt O95470)	0.074
RPS14 (UniProt P62263)	0.046
RAD51 (UniProt Q06609)	0.032
SH3GLB2 (UniProt Q9NR46)	0.021
RPS5 (UniProt P46782)	0.038
RAD50 isoform 2 (UniProt Q92878)	0.014
RPS13 (UniProt P62277)	0.091
RHOA (UniProt P61586)	0.145
SLC12A9 (UniProt Q9BXP2)	-0.059
SCG3 (UniProt Q8WXD2)	0.11
RSF1 (UniProt Q96T23)	0.029

Target	log2 fold change
RPS3 (UniProt P23396)	0.041
RPS6KA1 isoform 2 (UniProt Q15418)	0.071
RRAGC (UniProt Q9HB90)	-0.048
SERINC3 (UniProt Q13530)	-0.414 (active)
RBM25 (UniProt P49756)	-0.093
SKP1 (UniProt P63208)	-0.032
RARS (UniProt P54136)	0.075
RDH11 (UniProt Q8TC12)	0.007
RPS15 (UniProt P62841)	0.1
RPS18 (UniProt P62269)	-0.01
RETSAT (UniProt Q6NUM9)	-0.091
RMC1 (UniProt Q96DM3)	0.021
SAAL1 (UniProt Q96ER3)	-0.014
RPA1 (UniProt P27694)	0.104
RAC1 (UniProt P63000)	0.032
SDHC (UniProt Q99643)	-0.122
SERPINA7 (UniProt P05543)	-0.349

Compound: CCN(CC)Cc1ccc2cc(COC(=O)Nc3ccc(C(=O)NO)cc3)ccc2c1 [givinostat]
Test: as above
In short: as §1

Target	log2 fold change
ROCK2 (UniProt O75116)	0.055
SCCPDH (UniProt Q8NBX0)	0.183
RB1 (UniProt P06400)	-0.02
RAB3IL1 (UniProt Q8TBN0)	-0.024
SDCBP (UniProt O00560)	-0.027
RTN4IP1 (UniProt Q8WWV3)	-0.081
SGPL1 (UniProt O95470)	-0.035
RPS14 (UniProt P62263)	0.023
RAD51 (UniProt Q06609)	0.179
SH3GLB2 (UniProt Q9NR46)	0.049
RPS5 (UniProt P46782)	-0.014
RAD50 isoform 2 (UniProt Q92878)	0.026
RPS13 (UniProt P62277)	0.045
RHOA (UniProt P61586)	-0.032
SLC12A9 (UniProt Q9BXP2)	-0.014
SCG3 (UniProt Q8WXD2)	-0.043
RSF1 (UniProt Q96T23)	0.084

Target	log2 fold change
RPS3 (UniProt P23396)	0.007
RPS6KA1 isoform 2 (UniProt Q15418)	-0.141
RRAGC (UniProt Q9HB90)	0.052
SERINC3 (UniProt Q13530)	0.064
RBM25 (UniProt P49756)	0.202
SKP1 (UniProt P63208)	-0.05
RARS (UniProt P54136)	0.016
RDH11 (UniProt Q8TC12)	0.066
RPS15 (UniProt P62841)	-0.041
RPS18 (UniProt P62269)	0.021
RETSAT (UniProt Q6NUM9)	0.31
RMC1 (UniProt Q96DM3)	-0.013
SAAL1 (UniProt Q96ER3)	-0.059
RPA1 (UniProt P27694)	0.069
RAC1 (UniProt P63000)	-0.059
SDHC (UniProt Q99643)	-0.108
SERPINA7 (UniProt P05543)	-0.043

Compound: CCN(CCCOc1ccc2c(Nc3cc(CC(=O)Nc4cccc(F)c4)[nH]n3)ncnc2c1)CCOP(=O)(O)O [barasertib]
Test: as above
In short: as §1

Target	log2 fold change
ROCK2 (UniProt O75116)	0.027
SCCPDH (UniProt Q8NBX0)	0.046
RB1 (UniProt P06400)	-0.004
RAB3IL1 (UniProt Q8TBN0)	0.015
SDCBP (UniProt O00560)	-0.039
RTN4IP1 (UniProt Q8WWV3)	0.031
SGPL1 (UniProt O95470)	0.051
RPS14 (UniProt P62263)	-0.04
RAD51 (UniProt Q06609)	0.016
SH3GLB2 (UniProt Q9NR46)	0.051
RPS5 (UniProt P46782)	-0.1
RAD50 isoform 2 (UniProt Q92878)	0.033
RPS13 (UniProt P62277)	-0.101
RHOA (UniProt P61586)	0.026
SLC12A9 (UniProt Q9BXP2)	0.083
SCG3 (UniProt Q8WXD2)	0.013
RSF1 (UniProt Q96T23)	0.095

Target	log2 fold change
RPS3 (UniProt P23396)	-0.088
RPS6KA1 isoform 2 (UniProt Q15418)	0.029
RRAGC (UniProt Q9HB90)	-0.011
SERINC3 (UniProt Q13530)	0.038
RBM25 (UniProt P49756)	0.035
SKP1 (UniProt P63208)	-0.021
RARS (UniProt P54136)	0.037
RDH11 (UniProt Q8TC12)	0.057
RPS15 (UniProt P62841)	-0.125
RPS18 (UniProt P62269)	-0.067
RETSAT (UniProt Q6NUM9)	0.009
RMC1 (UniProt Q96DM3)	0.039
SAAL1 (UniProt Q96ER3)	0.046
RPA1 (UniProt P27694)	0.068
RAC1 (UniProt P63000)	-0.026
SDHC (UniProt Q99643)	-0.04
SERPINA7 (UniProt P05543)	-0.127
